Assay results: PubChem BioAssay (NCI)
About 83,000 compounds went through this panel and 20% of them were active in at least one assay; those are over-represented in the sample as a whole.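 Negative percent growth values reflect cell death: -40 means 40% of the cells present at the start died, and -100 means all died.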 Unmarked numbers belong to inactive results. Active and inactive are the calls of the source. Rule for the calls: active = growth percent below 10; inactive = the rest.

Assays:
Assay in all cases: NCI-60 one-dose screen, 48 h (100 = growth as untreated, 0 = no growth, -100 = all killed)
Conditions in all cases: 10 µM unless noted
[1] = system: DU-145 prostate
[2] = system: K-562 leukemia
[3] = system: MALME-3M melanoma
[4] = system: MDA-MB-231 breast
[5] = system: RXF 393 renal
[6] = system: SF-268 CNS
[7] = system: SF-295 CNS
[8] = system: SF-539 CNS
[9] = system: UACC-257 melanoma
[10] = system: M14 melanoma

SMILES	growth [1]	growth [2]	growth [3]	growth [4]	growth [5]	growth [6]	growth [7]	growth [8]	growth [9]	growth [10]
FC(F)(F)c1cc(N2CCCCC2)nc(NCCCNc2ccnc3cc(Cl)ccc23)n1	81.8%	11.2%	72.7%	87.9%	59.7%	70.3%	51.1%	74.8%	53.3%	70.9%
O=C(CN1C(=O)NC2NC(=O)NC21)N/N=C/c1cccc([N+](=O)[O-])c1 (stereo not given)	110%	103%	105%	104%	104%	99%	102%	100%	118%	109%
O=C1c2ccccc2C(=O)c2cc(Cn3c[n+](Cc4ccc5ccccc5c4)c4ccccc43)ccc21	83.1%	17.6%	48%	26.2%	62.6%	49.3%	82.2%	70.6%	42.9%	38.7%
CNC1=C([N+](=O)[O-])C(c2ccc(OC)cc2)C(C#N)=C(c2ccc[nH]2)O1 (stereo not given)	107%	95.7%	97.9%	104%	113%	103%	101%	99.2%	106%	104%
C=C(CNCCc1ccc(O)cc1)[C@@H]1CC[C@]2(CO)CC[C@]3(C)[C@H](CC[C@@H]4[C@@]5(C)CCC(N)C(C)(C)[C@@H]5CC[C@]43C)[C@@H]12 (stereo not given in full)	-68.6% (active)	-50.9% (active)	-86.2% (active)	-80.5% (active)	-90.9% (active)	-74.3% (active)	-82% (active)	-93.4% (active)	-77.3% (active)	-81.8% (active)
COC(=O)c1c(C)nc(C)c2c1C(=O)C(Br)=C(NCCN1CCOCC1)C2=O	112%	97.4%	37%	112%	106%	95.3%	95.8%	107%	87.5%	87.8%
COc1cccc(C(=O)Nc2cccc(NC(=O)c3ccccn3)c2)c1	109%	90.5%	94.4%	105%	115%	96.9%	91.6%	104%	109%	87.9%
c1ccc(-c2nc(N3CCNCC3)c3oc(-c4ccccc4)nc3n2)cc1	-55.4% (active)	2.28% (active)	-93.9% (active)	-87.1% (active)	-81.4% (active)	-48.8% (active)	-73.6% (active)	-95.9% (active)	101%	-60.3% (active)
COc1ccc(/C=C\c2cc(OC)c(OC)c(OC)c2)cc1OCC(=O)Nc1nc2ccccc2s1	-27.3% (active)	15.6%	49.7%	21.8%	20.6%	24.1%	9.97% (active)	11.8%	54.4%	27.6%
COc1cccc(C2C(C#N)=C(N)Oc3c2ccc2ccccc32)c1 (stereo not given)	16.9%	6.44% (active)	54.4%	24.2%	40.7%	30.9%	23.5%	-12% (active)	82%	9.7% (active)
CC(C)n1cc(C2=C(c3cccc4ccccc34)C(=O)NC2=O)c2cc(Br)ccc21	71%	34.8%	122%	91.2%	24.4%	67.5%	63.9%	60.9%	111%	76.1%
COC(=O)c1ccc(-n2cc(CCCOS(=O)(=O)c3ccc(F)cc3)nn2)cc1	107%	95.5%	98.6%	106%	105%	98.6%	102%	96.7%	97.2%	104%
C#CC(F)(F)[C@]1(O)CCC2C3CCC4=CC(=O)CCC4=C3[C@@H](c3ccc(N(C)C)cc3)C[C@@]21C (stereo not given in full)	104%	85.9%	103%	84.7%	98.1%	95.9%	86.2%	82.7%	80.9%	86.1%
COc1ccc(NC(=O)c2ccc(NC3=C(c4ccc(Cl)cc4)C(=O)NC3=O)cc2)cc1	91.4%	79%	86.9%	84.8%	84.4%	83.8%	86.8%	92.4%	85.9%	102%
O=C(/C=C\c1ccc(O)c(O)c1)c1ccccc1O	94.4%	73.4%	97.4%	69.3%	42.8%	69.5%	99.7%	59.3%	86.1%	93.5%
COCCn1cc(-c2nc(-c3cc4cccnc4n3C)cs2)c2cc(OC)ccc21	76.7%	9.5% (active)	108%	27.5%	78.3%	71.3%	66.1%	66.9%	74.3%	63.7%
Cc1ccc(NC(=O)c2ccc(Nc3ncnc4c3cnn4-c3cccc(F)c3)cc2)cc1	104%	96.3%	101%	95.2%	92.5%	97.2%	103%	101%	98%	99%
CCCC1Cc2cc(-n3nc(C)c4c3CC(C)(C)CC4=O)cc(NC3CCC(O)CC3)c2C(=O)N1 (stereo not given)	53.7%	14.3%	12.3%	-15.1% (active)	65.3%	65.3%	21%	34.4%	37.1%	33.7%
Cc1cc2c(c(C)n1)CN(C(=O)Nc1nc(-c3cncs3)ccc1N)C2	107%	101%	96.7%	113%	111%	101%	99.5%	86.5%	103%	104%
COc1cc(C(=O)/C=C/c2c(-c3cccs3)nc3sc(C)cn23)cc(OC)c1OC	-18.1% (active)	7.44% (active)	-10.6% (active)	43.3%	-35.3% (active)	20%	3.07% (active)	-2.02% (active)	0.649% (active)	1.71% (active)
CCNCCNc1c(C)c(-c2ccc(C(F)(F)F)cc2)c(C#N)c2nc3ccccc3n12	99.1%	54.8%	109%	90.9%	90.4%	80.8%	91.4%	82.7%	79.6%	56.1%
COc1cccc(/C=C/C(=O)/C=C(/C=C/c2cccc(OC)c2OC)OB(F)F)c1OC	55.7%	32.9%	32%	60.3%	102%	95.3%	103%	57.7%	28.6%	61.7%
CCOC(=O)CC1C(CNC(=O)NC)OC(n2cnc3c(NC(=O)Nc4ccccc4)ncnc32)C1O[Si](C)(C)C(C)(C)C (stereo not given)	63.3%	58.7%	55.3%	50.8%	-45.2% (active)	58.6%	16%	52.6%	87.5%	67.3%
C#Cc1cccc(Nc2nc(Cl)nc3cc(NC(=O)CCl)ccc23)c1	-93.5% (active)	-36.2% (active)	-83.3% (active)	-73% (active)	-94.2% (active)	-52.2% (active)	-86.9% (active)	-96.5% (active)	-53.9% (active)	-52.2% (active)
COc1nc2ccccc2cc1/C=C1/C=C(c2ccccc2)NC1=O	55.8%	13.1%	38.3%	46.1%	46%	48.8%	28.5%	19.6%	60.7%	24.6%
CC(C)(C)n1cc(-c2ccnc(NCCNS(=O)(=O)c3ccc(Br)cc3)c2)c(-c2cccc(O)c2)n1	49.8%	6.18% (active)	20.1%	38.2%	26.3%	33.1%	31.8%	46.5%	36%	21.9%
Nc1nc(N)c2c(n1)NC(c1ccc3c(c1)OCO3)CC(c1cccc(Nc3ccncc3)c1)=N2 (stereo not given)	106%	44.3%	100%	94.2%	82.2%	68.1%	96.5%	101%	67.3%	83.5%
